11 molecules from ChEMBL document CHEMBL1961873, “Compounds: GSK PKIS; Assays: Nanosyn kinase panel” (2012) can be followed below.

The subject of experiment [1] is Epidermal growth factor receptor (Homo sapiens), P00533 [T790M]. As to conditions: at 1 µM.
Experiment [2] relates to Epidermal growth factor receptor (Homo sapiens), P00533 [L858R,T790M]. As to conditions: at 0.1 µM.
Experiment [3] has the same test system. As to conditions: at 1 µM.
For experiment [4], the target named is Ephrin type-A receptor 2 (Homo sapiens) (UniProt P29317). To be noted: at 0.1 µM.
Chain of Ephrin type-A receptor 2 (Homo sapiens) (P29317 whole entry): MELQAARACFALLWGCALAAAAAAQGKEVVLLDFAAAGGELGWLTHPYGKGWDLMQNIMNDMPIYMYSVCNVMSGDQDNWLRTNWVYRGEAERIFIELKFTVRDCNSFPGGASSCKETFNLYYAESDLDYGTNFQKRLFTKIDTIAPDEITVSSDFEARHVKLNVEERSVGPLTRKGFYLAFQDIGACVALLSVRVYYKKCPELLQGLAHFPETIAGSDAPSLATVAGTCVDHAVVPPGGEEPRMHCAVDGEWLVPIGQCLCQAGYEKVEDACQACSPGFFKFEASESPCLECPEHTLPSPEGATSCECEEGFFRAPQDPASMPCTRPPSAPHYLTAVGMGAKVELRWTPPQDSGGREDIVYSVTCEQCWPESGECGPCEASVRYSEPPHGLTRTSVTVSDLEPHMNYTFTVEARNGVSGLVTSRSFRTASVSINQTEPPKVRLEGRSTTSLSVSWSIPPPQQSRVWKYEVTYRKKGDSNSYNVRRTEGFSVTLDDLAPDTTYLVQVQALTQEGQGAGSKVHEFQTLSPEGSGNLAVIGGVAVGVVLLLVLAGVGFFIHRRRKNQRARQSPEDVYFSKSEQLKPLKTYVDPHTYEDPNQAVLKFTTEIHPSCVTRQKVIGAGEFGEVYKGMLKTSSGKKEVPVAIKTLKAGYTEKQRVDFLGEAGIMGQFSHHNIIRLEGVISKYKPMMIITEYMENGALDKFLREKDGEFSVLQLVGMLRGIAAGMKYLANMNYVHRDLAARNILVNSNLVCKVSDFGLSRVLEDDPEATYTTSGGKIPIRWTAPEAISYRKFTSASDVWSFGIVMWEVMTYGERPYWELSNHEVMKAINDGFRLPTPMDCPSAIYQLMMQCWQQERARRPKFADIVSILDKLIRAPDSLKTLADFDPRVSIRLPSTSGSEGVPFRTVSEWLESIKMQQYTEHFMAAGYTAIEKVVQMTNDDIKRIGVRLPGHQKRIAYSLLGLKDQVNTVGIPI
Experiment [5] has the same target. To be noted: at 1 µM.
Experiment [6] has as its target T1, Ephrin type-A receptor 3 (Homo sapiens) (UniProt P29320).
T1 sequence (whole entry): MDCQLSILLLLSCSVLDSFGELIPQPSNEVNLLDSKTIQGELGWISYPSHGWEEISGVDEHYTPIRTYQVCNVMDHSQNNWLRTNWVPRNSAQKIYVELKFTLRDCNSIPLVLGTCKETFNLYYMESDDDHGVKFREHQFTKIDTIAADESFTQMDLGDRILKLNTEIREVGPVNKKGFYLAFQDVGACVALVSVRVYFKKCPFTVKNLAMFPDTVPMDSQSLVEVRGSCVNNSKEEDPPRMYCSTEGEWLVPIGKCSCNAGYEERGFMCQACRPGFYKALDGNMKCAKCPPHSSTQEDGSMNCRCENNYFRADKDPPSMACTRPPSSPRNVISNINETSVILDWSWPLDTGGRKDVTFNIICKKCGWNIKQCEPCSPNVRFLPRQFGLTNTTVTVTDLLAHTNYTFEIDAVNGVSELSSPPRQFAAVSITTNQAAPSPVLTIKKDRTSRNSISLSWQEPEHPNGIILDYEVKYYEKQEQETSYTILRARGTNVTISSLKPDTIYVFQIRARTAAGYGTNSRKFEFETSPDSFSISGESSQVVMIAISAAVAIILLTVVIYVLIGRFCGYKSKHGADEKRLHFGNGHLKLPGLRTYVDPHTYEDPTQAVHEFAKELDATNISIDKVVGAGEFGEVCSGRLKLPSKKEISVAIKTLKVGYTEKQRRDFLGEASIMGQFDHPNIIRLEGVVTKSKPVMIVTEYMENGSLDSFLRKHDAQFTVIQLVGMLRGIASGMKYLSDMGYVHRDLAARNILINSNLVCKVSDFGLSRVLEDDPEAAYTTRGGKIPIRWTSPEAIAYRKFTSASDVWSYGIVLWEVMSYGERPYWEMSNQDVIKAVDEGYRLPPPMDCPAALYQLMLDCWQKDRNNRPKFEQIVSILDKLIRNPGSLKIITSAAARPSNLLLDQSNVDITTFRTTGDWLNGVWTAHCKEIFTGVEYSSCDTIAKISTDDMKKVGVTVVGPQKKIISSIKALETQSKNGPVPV
As to conditions: at 0.1 µM.

Experiment [7] has as its target T1, Ephrin type-A receptor 3 (Homo sapiens). To be noted: at 1 µM.
Experiment [8] addresses Ephrin type-A receptor 4 (Homo sapiens) (UniProt P54764). As to conditions: at 0.1 µM.
Experiment [9] has the same target. To be noted: at 1 µM.
The target of experiment [10] is T2, Ephrin type-B receptor 2 (Homo sapiens) (UniProt P29323).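 Also: reported as mean inhibition of EPHB2, from the GSK PKIS dataset.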
T2 sequence (whole entry): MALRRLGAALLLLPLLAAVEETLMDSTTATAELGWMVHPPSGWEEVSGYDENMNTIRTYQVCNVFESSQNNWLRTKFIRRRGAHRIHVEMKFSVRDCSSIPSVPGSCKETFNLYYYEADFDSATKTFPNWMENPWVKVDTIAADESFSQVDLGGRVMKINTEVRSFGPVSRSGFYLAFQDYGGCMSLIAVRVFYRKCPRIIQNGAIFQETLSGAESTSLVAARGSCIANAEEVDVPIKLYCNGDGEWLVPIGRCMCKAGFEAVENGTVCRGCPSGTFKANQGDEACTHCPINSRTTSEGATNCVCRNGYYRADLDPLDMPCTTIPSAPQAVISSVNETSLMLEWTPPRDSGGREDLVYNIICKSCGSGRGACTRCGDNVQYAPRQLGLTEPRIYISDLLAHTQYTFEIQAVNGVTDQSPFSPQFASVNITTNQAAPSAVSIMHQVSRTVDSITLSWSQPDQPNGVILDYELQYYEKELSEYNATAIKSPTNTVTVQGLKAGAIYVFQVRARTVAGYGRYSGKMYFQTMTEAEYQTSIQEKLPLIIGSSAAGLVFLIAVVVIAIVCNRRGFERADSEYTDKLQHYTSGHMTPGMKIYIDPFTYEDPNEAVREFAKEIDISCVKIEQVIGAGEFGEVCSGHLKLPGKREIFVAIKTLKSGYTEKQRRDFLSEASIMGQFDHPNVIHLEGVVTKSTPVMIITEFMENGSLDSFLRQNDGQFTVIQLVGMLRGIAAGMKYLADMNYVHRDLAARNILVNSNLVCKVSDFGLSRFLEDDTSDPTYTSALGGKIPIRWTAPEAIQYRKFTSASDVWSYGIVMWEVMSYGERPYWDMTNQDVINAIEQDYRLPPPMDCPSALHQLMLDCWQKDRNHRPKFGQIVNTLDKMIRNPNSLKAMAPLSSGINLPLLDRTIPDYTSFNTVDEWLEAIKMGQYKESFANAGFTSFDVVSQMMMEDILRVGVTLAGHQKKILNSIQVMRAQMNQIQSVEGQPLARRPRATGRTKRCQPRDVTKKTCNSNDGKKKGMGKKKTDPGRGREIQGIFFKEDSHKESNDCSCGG
To be noted: at 0.1 µM.

Molecules are shown by their SMILES. Values joined by “and” are separate entries in the source; they are usually repeats but may differ in a detail not shown here. Equal entries are not always repeated.

Chain of Epidermal growth factor receptor (Homo sapiens), P00533 [L858R,T790M] (P00533 whole entry T790M/L858R, looked up): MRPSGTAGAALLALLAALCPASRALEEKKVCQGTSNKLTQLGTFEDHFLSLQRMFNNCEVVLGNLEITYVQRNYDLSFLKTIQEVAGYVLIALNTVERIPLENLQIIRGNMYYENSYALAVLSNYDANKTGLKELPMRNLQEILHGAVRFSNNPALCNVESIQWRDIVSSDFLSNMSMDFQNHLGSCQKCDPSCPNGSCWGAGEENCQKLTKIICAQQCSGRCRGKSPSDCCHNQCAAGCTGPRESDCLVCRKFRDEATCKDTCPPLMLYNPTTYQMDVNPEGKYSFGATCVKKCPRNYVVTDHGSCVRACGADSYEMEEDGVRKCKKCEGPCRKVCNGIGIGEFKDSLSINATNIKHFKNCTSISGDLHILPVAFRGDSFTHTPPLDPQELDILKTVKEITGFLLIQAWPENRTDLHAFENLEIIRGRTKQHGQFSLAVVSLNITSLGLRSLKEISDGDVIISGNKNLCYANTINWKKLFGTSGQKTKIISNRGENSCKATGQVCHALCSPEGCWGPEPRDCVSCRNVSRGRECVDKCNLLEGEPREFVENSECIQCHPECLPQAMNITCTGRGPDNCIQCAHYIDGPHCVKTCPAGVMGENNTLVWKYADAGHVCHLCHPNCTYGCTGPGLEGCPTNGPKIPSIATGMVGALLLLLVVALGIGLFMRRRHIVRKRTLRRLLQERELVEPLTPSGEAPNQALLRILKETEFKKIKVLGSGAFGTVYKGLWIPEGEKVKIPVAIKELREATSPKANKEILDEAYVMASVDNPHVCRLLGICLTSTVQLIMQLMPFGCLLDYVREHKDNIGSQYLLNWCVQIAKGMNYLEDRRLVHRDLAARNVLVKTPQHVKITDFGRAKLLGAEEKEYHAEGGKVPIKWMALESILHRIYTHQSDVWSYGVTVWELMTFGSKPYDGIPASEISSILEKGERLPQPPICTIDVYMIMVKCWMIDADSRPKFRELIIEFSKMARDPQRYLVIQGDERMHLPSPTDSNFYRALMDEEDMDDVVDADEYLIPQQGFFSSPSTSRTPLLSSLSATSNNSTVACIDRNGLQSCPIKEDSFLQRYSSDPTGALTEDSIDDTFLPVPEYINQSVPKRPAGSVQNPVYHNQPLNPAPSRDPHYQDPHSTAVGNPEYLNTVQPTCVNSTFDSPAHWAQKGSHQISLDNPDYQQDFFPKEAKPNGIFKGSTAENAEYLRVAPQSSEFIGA
Chain of Ephrin type-A receptor 4 (Homo sapiens) (P54764 whole entry): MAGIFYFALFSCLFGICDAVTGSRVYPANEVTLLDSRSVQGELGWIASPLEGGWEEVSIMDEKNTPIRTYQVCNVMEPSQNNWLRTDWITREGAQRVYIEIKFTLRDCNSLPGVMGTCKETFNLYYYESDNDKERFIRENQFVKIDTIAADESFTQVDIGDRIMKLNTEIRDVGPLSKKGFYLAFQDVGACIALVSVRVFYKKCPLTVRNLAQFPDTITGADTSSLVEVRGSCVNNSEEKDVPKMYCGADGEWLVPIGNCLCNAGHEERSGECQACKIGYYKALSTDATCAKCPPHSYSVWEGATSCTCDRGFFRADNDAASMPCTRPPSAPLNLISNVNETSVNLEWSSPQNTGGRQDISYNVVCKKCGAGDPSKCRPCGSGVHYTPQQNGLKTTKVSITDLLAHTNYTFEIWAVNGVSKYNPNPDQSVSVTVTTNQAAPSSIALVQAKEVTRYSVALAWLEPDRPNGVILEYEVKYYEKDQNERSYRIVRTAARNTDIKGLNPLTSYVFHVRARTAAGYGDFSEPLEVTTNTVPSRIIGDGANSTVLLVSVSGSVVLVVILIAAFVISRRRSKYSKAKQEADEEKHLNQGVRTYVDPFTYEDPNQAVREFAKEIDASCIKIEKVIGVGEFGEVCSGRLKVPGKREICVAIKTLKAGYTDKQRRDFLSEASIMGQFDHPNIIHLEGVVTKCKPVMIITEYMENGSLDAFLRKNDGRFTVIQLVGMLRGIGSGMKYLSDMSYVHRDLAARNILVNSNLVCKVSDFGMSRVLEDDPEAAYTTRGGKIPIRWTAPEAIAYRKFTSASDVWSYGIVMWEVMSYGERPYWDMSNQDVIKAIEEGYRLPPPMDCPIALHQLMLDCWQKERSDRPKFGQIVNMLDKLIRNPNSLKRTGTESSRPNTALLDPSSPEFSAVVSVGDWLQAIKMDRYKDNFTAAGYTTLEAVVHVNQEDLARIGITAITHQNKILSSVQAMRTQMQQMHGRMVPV
Chain of Epidermal growth factor receptor (Homo sapiens), P00533 [T790M] (P00533 whole entry T790M): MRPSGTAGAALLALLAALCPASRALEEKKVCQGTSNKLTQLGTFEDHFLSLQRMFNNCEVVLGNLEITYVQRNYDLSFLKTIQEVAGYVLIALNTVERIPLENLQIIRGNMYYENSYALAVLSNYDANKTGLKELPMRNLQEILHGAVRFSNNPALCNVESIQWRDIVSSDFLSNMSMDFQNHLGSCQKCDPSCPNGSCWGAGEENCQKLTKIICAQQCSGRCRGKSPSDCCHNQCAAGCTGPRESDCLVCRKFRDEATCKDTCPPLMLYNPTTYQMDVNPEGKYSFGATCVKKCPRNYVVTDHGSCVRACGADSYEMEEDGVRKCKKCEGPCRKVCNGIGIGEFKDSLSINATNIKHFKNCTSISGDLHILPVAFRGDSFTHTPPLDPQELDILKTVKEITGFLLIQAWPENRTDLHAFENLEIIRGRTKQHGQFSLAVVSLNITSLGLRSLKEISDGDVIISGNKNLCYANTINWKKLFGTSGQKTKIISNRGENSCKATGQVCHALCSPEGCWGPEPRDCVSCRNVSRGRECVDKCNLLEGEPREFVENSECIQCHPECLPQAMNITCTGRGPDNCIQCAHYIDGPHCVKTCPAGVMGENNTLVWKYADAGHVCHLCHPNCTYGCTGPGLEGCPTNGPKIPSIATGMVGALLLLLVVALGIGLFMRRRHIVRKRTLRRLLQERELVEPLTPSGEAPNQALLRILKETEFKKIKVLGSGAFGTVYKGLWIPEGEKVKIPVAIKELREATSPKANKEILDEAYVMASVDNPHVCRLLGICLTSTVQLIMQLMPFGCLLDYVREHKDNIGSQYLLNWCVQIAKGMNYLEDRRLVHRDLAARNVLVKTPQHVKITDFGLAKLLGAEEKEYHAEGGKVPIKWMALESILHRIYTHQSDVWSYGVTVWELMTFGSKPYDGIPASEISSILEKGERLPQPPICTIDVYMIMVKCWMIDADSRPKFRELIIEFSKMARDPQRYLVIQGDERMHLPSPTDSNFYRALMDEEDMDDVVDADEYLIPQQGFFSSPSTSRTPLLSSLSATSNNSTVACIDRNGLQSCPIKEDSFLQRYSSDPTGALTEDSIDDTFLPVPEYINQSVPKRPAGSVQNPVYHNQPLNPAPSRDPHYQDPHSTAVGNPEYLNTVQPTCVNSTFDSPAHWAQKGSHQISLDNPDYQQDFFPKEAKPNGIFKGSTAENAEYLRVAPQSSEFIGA

What is called inhibition is the drop in the measured response relative to a control, in per cent. As to `CNC(=O)c1cncc(/C=C/c2ccccc2C)c1`, the inhibition in experiment [1] was found to be 4.37%; in experiment [2], 1.98%; in experiment [3], 6.74%; in experiment [4] it was 2.22%; in experiment [5], 3.92%; in experiment [6], 6.53%. Moreover, the inhibition in experiment [7] turned out to be 6.47%; in experiment [8] it was 11.7%; in experiment [9] it was 26.1%; in experiment [10], 7.84%.
Take `O=C(Nc1n[nH]c2nnc(-c3cccnc3)cc12)C1CC1`: the inhibition in experiment [1] is -0.7%; in experiment [2] it was -0.13%; in experiment [3], -0.34%; in experiment [4], -3.08%; in experiment [5], -2.73%; in experiment [6], -1.3%. Moreover, the inhibition in [7] was -0.05%; in experiment [8], 0.83%; in [9], 2.33%; in experiment [10] it was 0.05%.
As for `CN(c1ccc(NC(=O)NCCN2CCOCC2)cc1)c1ccnc(Nc2ccc(CS(C)(=O)=O)cc2)n1`, the inhibition in experiment [1] was 4.33%; in experiment [2] it was 0.85%; in [3] it was 2.57%; in experiment [4] it was 2.23%; in [5], 2.79%; in [6] it was 4.27%. Also, the inhibition in experiment [7] came to 5.54%; in [8] it was 8.57%; in experiment [9] it was 19.6%; in experiment [10], 6.47%.
Turning to `COc1cccc(-n2ncc3c(N/N=C/c4ccc(C(=O)NCCN(C)C)cc4)ncnc32)c1`, the inhibition was determined as 4.06% in experiment [1]; 4.3% in experiment [2]; 25.9% in experiment [3]; 1.33% in experiment [4]; 5.44% in experiment [5]; 3.11% in experiment [6]. Also, the inhibition in experiment [7] is 6.35%; in experiment [8], 2.76%; in [9], 15.9%; in experiment [10] it was 14.1%.
Take `NS(=O)(=O)c1ccc(N/N=C2\C(=O)Nc3cccc(CCc4ccncc4)c32)cc1`: the inhibition in [1] is 0.76%; in [2] it was -0.13%; in experiment [3], 1.83%; in experiment [4] it was -2.9%; in [5] it was -1.98%; in experiment [6], 0.59%. The inhibition worked out at 0.71% in experiment [7], 3.79% in [8], 5.47% in experiment [9] and 4.47% in experiment [10].
With `CN1CCC(C(=O)Nc2n[nH]c3nc(-c4ccc(O)cc4)c(Br)cc23)CC1`, the inhibition in [1] was 2.93% and 1.04%; in experiment [2] it was -0.55% and -2.98%; in [3], 1.4% and -0.59%; in [4] it was -3.15% and 0%; in experiment [5] it was -2.77% and -1.38%; in experiment [6] it was -0.96% and 1.14%. The inhibition in experiment [7] is -1.23% and 3.96%; in experiment [8], 7.94% and 4.03%; in experiment [9] it was 10.9% and 9.16%; in experiment [10], 2.8% and -0.98%.
Consider `Fc1ccc(Nc2nccc(-c3c(-c4ccc(C(F)(F)F)cc4)nn4ncccc34)n2)cc1F`, for which the inhibition is 0.77% in [1]; -1.9% in [2]; 0.06% in [3]; 2.87% in experiment [4]; 0.53% in [5]; 2.83% in experiment [6]. For the same molecule, the inhibition turned out to be 3.84% in experiment [7], 5.7% in experiment [8], 1.99% in [9] and 8.38% in experiment [10].
Turning to `Cc1cc(O)cc(C)c1/C=C/c1cncc(C(N)=O)c1`, the inhibition amounted to 1.53% in experiment [1]; 0.06% in experiment [2]; 1.88% in [3]; 8.68% in [4]; 47.2% in experiment [5]; 5.13% in experiment [6]. Also, the inhibition came to 19.5% in [7], 18.6% in experiment [8], 69.2% in experiment [9] and 16.3% in experiment [10].
`COc1ccccc1-c1cc(/C=C2\C(=O)Nc3ncc(Br)cc32)cc(Br)c1O`: the inhibition in experiment [1] stood at 1.53%; in experiment [2], 1.24%; in experiment [3] it was 4.48%; in [4] it was 1.75%; in [5] it was 3.18%; in experiment [6], 4.45%. In addition, the inhibition came to 5.49% in [7], 9.58% in experiment [8], 6.4% in [9] and 6.05% in experiment [10].
Turning to `COc1ccc(Nc2ncc(-c3ccccc3)o2)cc1OC`, the inhibition in experiment [1] is -1.98%; in experiment [2] it was -0.33%; in [3], -0.29%; in experiment [4] it was 0.89%; in experiment [5], 2.73%; in experiment [6], -1.2%. For the same molecule, the inhibition in experiment [7] was 1.63%; in experiment [8] it was 2.72%; in [9] it was 1.61%; in experiment [10], -1.69%.
In the case of `Nc1nccc(-c2c(-c3ccc(F)cc3)ncn2C2CCNCC2)n1`, the inhibition in experiment [1] was -1.82% and -1.43%; in [2], -3.77% and -2.58%; in experiment [3], -3.38% and 2.32%; in experiment [4] it was -1.11% and -2.31%; in experiment [5], -3.3% and -3.19%; in [6], -5.79% and -0.55%. In addition, the inhibition in experiment [7] is -3.63% and 1.63%; in [8] it was -7.34% and 0.75%; in experiment [9], -6.76% and 4.23%; in [10] it was -3.07% and 5.6%.
